High-throughput results (PubChem BioAssay)
VP16 counter – counter-screen for ROR gamma inhibitors: Gal4-VP16 reporter. Drosophila S2 Gal4-VP16 UAS-luciferase, luminescence, 20 h. Potency, µM (series often up to 53.6 µM), without a hit: top-dose activity, negative = inhibition, hits mostly inhibitors. 310,000 tested, 3.5% active. AID 2546;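 further: Gal4-VP16 expression switched on by copper sulfate through the metallothionein promoter; potency means the concentration at half of the fitted maximal effect; nearly all actives have a fitted effect of over 50% in size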
TrxR1 substrate – rat thioredoxin reductase 1 substrate activity; purified TrxR1 substrate turnover, NADPH consumption readout; Potency, µM (top dose mostly 114 µM), inactives show at the top dose activity change, negative = substrate turnover; 390,000 tested, 0.01% active; AID 588456; further: potency means the concentration at half of the fitted maximal effect; nearly all actives have a fitted effect of over 50% in size
Target sequence (O89049 whole entry, looked up): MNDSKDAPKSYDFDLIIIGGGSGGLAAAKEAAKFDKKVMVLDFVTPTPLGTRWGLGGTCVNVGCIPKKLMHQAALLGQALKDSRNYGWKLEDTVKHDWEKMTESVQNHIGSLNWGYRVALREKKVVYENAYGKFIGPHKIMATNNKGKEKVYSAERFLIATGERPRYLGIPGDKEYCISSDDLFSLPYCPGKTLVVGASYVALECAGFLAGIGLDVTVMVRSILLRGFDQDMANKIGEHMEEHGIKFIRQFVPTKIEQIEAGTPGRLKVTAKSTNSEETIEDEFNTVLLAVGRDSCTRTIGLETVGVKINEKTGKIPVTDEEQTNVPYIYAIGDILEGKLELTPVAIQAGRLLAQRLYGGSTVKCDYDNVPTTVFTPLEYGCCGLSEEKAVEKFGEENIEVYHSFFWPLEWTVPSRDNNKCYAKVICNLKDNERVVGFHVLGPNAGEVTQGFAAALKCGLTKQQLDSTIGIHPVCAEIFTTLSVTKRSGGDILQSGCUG
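Rat TrxR1, dispensed at 90 nM, was prereduced with 400 uM NADPH (final) for 5 min at ~22 deg C, then incubated with compound 15 min before 400 uM selenite. A first-read NADPH fluorescence drop versus no-compound background flagged substrates.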
Coupling enz – inhibits coupling enzyme system, counter-screen for aldolase hits. activity change, negative = inhibition, % at 58.2 µM, hits read low. AID 2472. 290,000 tested, 0.67% active. coupling enzyme system counterscreen, AmpLite Red fluorescence; in the data active means activity change below about -30%
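First, compound is pin-transferred into glyceraldehyde-3-phosphate coupling-enzyme reagent at 57.5 uM final and held 10 min at RT. Next, substrate, coupling system and AmpLite Red are added. After 20 min RT, fluorescence (525/598 nm) is read.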
rTrxR1 inhibitor – inhibitors of rat thioredoxin reductase 1 | O89049 | recombinant rTrxR1, NADPH fluorescence consumption, selenite substrate | Potency, µM (titrated, usually from 114 µM), inactives show at the top dose activity change, negative = inhibition, hits mostly inhibitors | 390,000 tested, 1% active; further: potency means the concentration at half of the fitted maximal effect; nearly all actives have a fitted effect of over 65% in size
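Rat TrxR1 (90 nM in the dispensed reagent) was pre-reduced with 400 uM NADPH for 5 min at room temperature, then incubated with compound for 15 min. After 400 uM selenite was added, NADPH fluorescence (Ex 340/Em 450 nm) was followed for 8 min.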
RORg inh – ROR gamma (mouse) transcription inhibition; P51450; Drosophila S2 Gal4-RORgamma UAS-luciferase reporter, 20 h; Potency, µM (highest dose often 53.6 µM), without a hit: top-dose activity change, negative = inhibition, most hits filed as inhibitors; 310,000 tested, 5.4% active; further: potency means the concentration at half of the fitted maximal effect; nearly all actives have a fitted effect of over 60% in size
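Using a luciferase readout, inhibitors were identified by reduced reporter activity in Drosophila cells coexpressing a copper-inducible Gal4–ROR gamma fusion and UAS-driven Photinus luciferase, incubated 20 hr after 700 uM copper sulfate.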
GALK inhibitor – blocks human galactokinase activity; Purified GALK, Kinase-Glo residual ATP luminescence; Potency, µM (highest dose often 57.5 µM), for inactives: at the highest dose activity change, negative = inhibition, actives largely listed as inhibitors; 270,000 tested, 0.007% active; AID 1868; further: potency means the concentration at half of the fitted maximal effect
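Kinase-Glo Plus luminescence measured ATP left after a 1 h room-temperature reaction. The reaction used 5 nM GALK, 100 uM galactose and 35 uM ATP at pH 8.0 (20 mM HEPES, 5 mM MgCl2, 60 mM NaCl, 1 mM DTT, 0.01% BSA).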
* marks the source's active call; other numbers are inactive results; ? = inconclusive; · = not tested or not shown; [ ] = dose if it differs, or a comment. The list is not random: actives were taken first. Their share in the collection is about 5.9%. Unless noted, the call rests on the fitted dose curve; in most records, active means well fitted curve in the direction sought with a large enough effect; inconclusive means small, poorly fitted or top-dose-only effect, or another doubt; inactive means no such curve, though single readings can be large; an effect the other way counts as inactive or inconclusive. On the % scale 0 is the no-effect control and ±100 the full control effect.

SMILES	VP16 counter	TrxR1 substrate	Coupling enz	rTrxR1 inhibitor	RORg inh	GALK inhibitor
CC1CCN(CCCn2c(=S)[nH]c3ccc(N4CCOCC4)cc3c2=O)CC1	-2%	-1%[57.1 µM]	-1	-10%[57.1 µM]	12%	-2%
COC(=O)CN1C(=O)C2(C(C#N)=C(N)Oc3c2c(C)nn3-c2ccccc2)c2ccccc21 (configuration not stated)	?	-4%[57.1 µM]	-50*	-1%[57.1 µM]	?	-6%
CCOc1cc(NC(=S)NCC2CCCO2)c(OCC)cc1NC(=O)c1ccc(OC)cc1 (configuration not stated)	10µM*	-5%	-16	-12%	11µM*	-1%
CCNC(=S)NNc1ccccc1	4µM*	9%	-1	2%[57.1 µM]	0.71µM*	6%
O=[N+]([O-])c1ccc(N2CCN(c3ccc(F)cc3)CC2)cc1	-13%	-6%[57.1 µM]	-3	9%	7%	-2%
CC1CCn2c(nc3cc(C(=O)NCCc4ccc(Cl)cc4)ccc32)C1 (configuration not stated)	·	-10%[57.1 µM]	·	-8%[57.1 µM]	·	·
CCc1ccccc1NS(=O)(=O)c1ccc2[nH]cc(C(=O)NCc3ccco3)c(=O)c2c1	3%	0%	0	12%	-18%	3%
CCOC(=O)N1CCN(Cc2ccccn2)CC1	-16%	-7%	-1	-22%	-3%	-3%
COc1cc(/C=N/NC(=O)Cn2nnc3ccccc32)ccc1O	7%	-3%	0	10%	6%	1%
CCn1ccnc1CN(C)Cc1cn(-c2ccc(C)cc2)nc1-c1ccc(F)cc1	16µM*	3%	-3	2%	2.8µM*	1%
N#CC(=C1Nc2ccccc2N1)S(=O)(=O)c1ccccc1	-8%	-1%[57.1 µM]	6	-9%[57.1 µM]	5%	-1%
CC(C)(C)OC(=O)[C@H](Cc1ccccc1)NC(=O)c1nc[nH]c1C(=O)NCCCCCN	·	7%[57.1 µM]	·	8%[57.1 µM]	·	·
O=C(N/N=C\C=C\c1ccc2c(c1)OCO2)C1COc2cc3ccccc3cc2O1 (configuration not stated)	?	9%[57.1 µM]	-1	20%[57.1 µM]	7.1µM*	1%
COc1ccc(/C=N/NC(=O)c2ccncc2)cc1CSc1nc2ccccc2s1	6.3µM*	-11%	-3	-15%	7.1µM*	1%
COc1ccc2sc(N(CCCN(C)C)C(=O)c3ccc(S(=O)(=O)N4CCc5ccccc5C4)cc3)nc2c1	·	-5%	·	9%	·	·
Cc1ccc2nc(NC(=O)c3ccccn3)sc2c1	1.1µM*	12%[57.1 µM]	-1	13%[57.1 µM]	0.35µM*	-1%
CCn1c(CNC(=O)COc2ccc(C(C)C)cc2)nnc1SCC(=O)Nc1ccccc1C(C)C	20µM*	-7%[57.1 µM]	3	9%	31%	1%
CCOc1ccc2nc(N/C(N)=N/C(=S)Nc3cccc(C)c3)nc(C)c2c1	3.5µM*	5%	2	-2%	1.6µM*	2%
Nc1ccc(Nc2ccccc2)c(Cl)c1	5%	2%[11.4 µM]	0	?	13%	1%
O=C(Nc1ccc2c(c1)OCO2)C(=O)c1c[nH]c2ccccc12	-2%	1%	·	22%	-17%	2%
Cc1ccc(NC(=O)CN2CCSc3ccc(S(=O)(=O)N4CCCC4)cc32)cc1	·	-2%[57.1 µM]	·	11%[57.1 µM]	·	·
CC(C)c1ccc(Nc2c(-c3ccccc3O)nc3cnccn23)cc1	·	-3%	·	9%	·	·
Cn1ncc(Cl)c1C(=O)Nc1nc2ccc(Cl)cc2s1	?	21%	3	4%	11µM*	·
CCn1c(CCNC(=O)c2ccc(Cl)cc2)n[nH]c1=S	-5%	-9%	0	-27%	1%	1%
O=C(NCC1CCCO1)C(=O)N/N=C/c1cc(Cl)ccc1O (configuration not stated)	?	-7%	4	-9%	13µM*	11%
